The panel holds about 83,000 compounds, 20% with a hit somewhere; the sample as a whole holds those more often.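 Values shown are percent growth following 48 h exposure of cells in 96-well plates to a single concentration of compound; below 10 was considered active.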 A number with no mark means an inactive call. Calls of active or inactive are those of the source.
The compounds below were run on NCI-H226 lung (assay: NCI-60 one-dose screen, 48 h (100 = growth as untreated, 0 = no growth, -100 = all killed)). Details: 10 µM unless noted.
In the case of `COc1ccc(C(=O)Cn2c(C(=O)c3ccc(Cl)cc3)nc3ccccc32)cc1`, the growth was 87.4%.
Compound `O=C1/C(=C/c2ccccc2F)CN(C(=O)C(Cl)Cl)C/C1=C\c1ccccc1F` has a growth of 39.4%.
For `CCOC(=O)C1=C(C)C(Cl)=N/C1=C\c1[nH]c(Cl)c(C)c1C(=O)OCC`, the growth was 65.1%.
`COc1ccc(/C=C/C(c2cc(OC)c(OC)c(OC)c2)n2cncn2)cc1` (stereo unspecified) gave a growth of 76%.
For `CCN1C(=O)N(CC)C2C1NC(=S)N2/N=C/c1ccc(C(F)(F)F)cc1` (stereo unspecified), the growth was 74.2%.
For `C[C@H](CCCC(=O)NCC#CCN1CCN(C)CC1)[C@H]1CC[C@H]2[C@@H]3CC[C@@H]4CC(=O)CC[C@]4(C)[C@H]3CC[C@]12C`, the growth was 103%.
Compound `Fc1cccc(-c2ccc3c(c2)C2(CCNCC2)CN3)c1` has a growth of 98%.
`CCN1C(=O)N(CC)C2Nn3c(s/c(=C\c4ccccc4Br)c3=O)=NC21` (stereo unspecified) was tested, and the growth was 57.5%.
With `O=C(NCc1cccc(CNC(=O)Nc2nc3ccccc3[nH]2)c1)Nc1nc2ccccc2[nH]1` the growth was -22.2% (active).
Compound `O=C1Nc2ccccc2/C1=C\c1c[nH]c2ccc(Br)cc12` has a growth of 34.9%.
Work on `COc1cc(C2C(C(=O)OCc3ccccc3)=C(C)NC(C)=C2C(=O)OCc2ccccc2)cc(OC)c1OC` yielded a growth of 32.2%.
For `CCn1cc(CNc2ccc(C(=O)Nc3cc4cc(OC)c(OC)cc4c(C)n3)cc2)cn1`, the growth was 48.7%.
Compound `COc1cc(/C=C/C(=O)/C=C(O)/C=C/c2ccc(OC(=O)C34CC5CC(CC(C5)C3)C4)c(OC)c2)ccc1OC(=O)C12CC3CC(CC(C3)C1)C2` has a growth of 93.6%.
In the case of `COc1ccc(C2=CN3CC=CC3CC2=O)cc1` (stereo unspecified), the growth was 98%.
Compound `C=C(C)[C@@H]1CCC[C@]2(C(=O)O)CC[C@]3(C)[C@@H](CC[C@@H]4[C@@]5(C)C/C(=C/c6ccncc6)C(=O)C(C)(C)[C@@H]5CC[C@]43C)[C@@H]12` has a growth of 36.1%.
For `FC(F)(F)c1ccc(Cn2cc(CSc3nc4ccccc4s3)nn2)cc1`, the growth was 83.1%.
In the case of `CCCn1nc(C(=O)N(C)Cc2ccccc2)c2c1CCC(N1CCc3ccccc31)C2` (stereo unspecified), the growth was 97.9%.
With `CCN1C(=O)N(CC)C2C1NN=c1s/c(=C\c3cnc(C)n3C)c(=O)n12` (stereo unspecified) the growth was 53.3%.
In the case of `CCOC(=O)c1c(C)nc2ccccc2c1/C=C/c1ccccc1`, the growth was 74.3%.
Work on `CN1CCN(C(=S)SCCCCOc2cc(=O)oc3ccccc23)CC1` yielded a growth of 67.1%.
In the case of `Nc1nc(N)c2c(n1)NC(c1cccc(Nc3ccnc4cc(C(F)(F)F)ccc34)c1)CC(c1ccc(Br)cc1)=N2` (stereo unspecified), the growth was 93.9%.
`O=C(Nc1ccc(Cl)cc1)Oc1c(Cl)c(Cl)c(Cl)c(Cl)c1Cl` showed a growth of 89.6%.
`CC(=O)/C(=C/c1ccc([N+](=O)[O-])cc1)C(=O)c1ccccc1` gave a growth of 81.5%.
`Cc1cccc(N2CCC(=O)NC2=S)c1` was tested, and the growth was 97.3%.
With `Cc1ccc(S(=O)(=O)OCCCOS(=O)(=O)c2ccc(C)cc2)cc1` the growth was 107%.
`CCOC(=O)c1c(C)nc2c(c1N)CC(=O)N2Cc1ccc(OC)cc1` gave a growth of 17.4%.

Reference: PubChem BioAssay (NCI)
